In the supplement of paper PMC10338343:
± gives the standard deviation.

Key:
[1] = tested on: MILI (PIWIL2) piRISC loaded with piRNA #1 (26 nt); test: pre-steady-state target cleavage rate (min^-1); guide: piRNA #1 5'p-UGAGGUAGUAGGUUGUAUAGUAUCCA; higher = faster piRNA-guided slicing of the target; details: auxiliary factor: 500 nM mouse GTSF1;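 note: 1 nM active piRISC with 0.1 nM target library at 33 °C single turnover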
How it was run: (§1)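 In this Cleave-'n-Seq assay, uncleaved targets were sequenced and normalised to depth and to weakly complementary targets. They came from a transcribed, DNA-blocked target RNA library […] mixed with 1 nM active affinity-purified piRISC carrying one synthetic guide, with or without 500 nM GTSF1 partner protein, in HEPES–potassium acetate buffer at 33 °C for 0–8 or 0–960 min. After three trials were pooled and k3 was capped at 0.0001 min^-1, the pre-steady-state cleavage rate was obtained from a burst-and-steady-state fit.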

[2] = tested on: EfPiwi piRISC loaded with piRNA #1 (26 nt); test: pre-steady-state target cleavage rate (min^-1); auxiliary factor: 500 nM Ephydatia muelleri Gtsf1; guide: piRNA #1 5'p-UGAGGUAGUAGGUUGUAUAGUAUCCA; MIWI and MILI are mouse PIWI proteins and EfPiwi is from a freshwater sponge; tags in brackets are library labels; higher = faster piRNA-guided slicing of the target
How it was run: as §1

Sequence	pre-steady-state target cleavage rate [1]	pre-steady-state target cleavage rate [2]
GGAGACGAUACUAUACAACCUGCUACCUCA	0.0677 ± 0.008	0.128 ± 0.046
GGAGACCUUACUAGUACAACCUACUACCUCA	0.0945 ± 0.0095	0.00695 ± 0.0046
GGAGAGGAUACUAUUCAACCUACUACCUCA	0.178 ± 0.011	0.012 ± 0.0057
GGAGAGGAUACUAUAGAACCUACUACCACA	0.0636 ± 0.0099	0.00261 ± 0.0014
GGAGACCAUACUAUACAACCUACUCCCUCA	0.106 ± 0.017	0.00669 ± 0.0039
GGAGUGGAUACUAUACAACCGUACUACCUCA	0.00369 ± 0.0022	0.00658 ± 0.0027
GGAGAGGAUACUAUACAACCUACUUGCUCA	0.00476 ± 0.0029	0.00478 ± 0.0023
GGAGUGCAUACAAUACAACCUACUACCUCA	0.186 ± 0.013	0.0102 ± 0.0044
GGAGAGGAUACUAUACAACGCUACUACCUCA	0.00299 ± 0.0026	0.00523 ± 0.0033
GGAGACGAUACUAUACAACCUACUACAUCA	0.0978 ± 0.015	0.0059 ± 0.0024
GGAGUGGAUACUAUACAACCUACUACGACA	0.0497 ± 0.008	0.00539 ± 0.0025
GGAGACGAUUCUAUACAACCUACUAGCUCA	0.12 ± 0.013	0.00278 ± 0.0019
GGAGUGGAUACUAUAAAACCUACUACCUCA	0.161 ± 0.0081	0.00522 ± 0.0025
GGAGACCUAAGUUUACAACCUACUACCUCA	0.0168 ± 0.0041	0.00645 ± 0.0046
GGAGACCUAACUAUACAACGUACUACGUCA	0.00454 ± 0.0043	0.00291 ± 0.0026
GGAGACCUUACUAUACAACCUACUACCUACA	0.109 ± 0.017	0.00473 ± 0.0031
GGAGACCAUACUAUACAACCUAGUACCUCA	0.0657 ± 0.013	0.00446 ± 0.0014
GGAGUGGAUACAAUACAACCUUCUACCUCA	0.0111 ± 0.0024	0.00456 ± 0.0022
GGAGUGGAUUGAAUACAACCUACUACCUCA	0.0713 ± 0.0073	0.00637 ± 0.0044
GGAGACCUUACUAUACAACCUACUACCCA	0.0955 ± 0.016	0.00518 ± 0.0043
GGAGACCAUACUAUACAACCUACUACCCA	0.0934 ± 0.019	0.00453 ± 0.0028
GGAGAGGAUACUAGACAACCUACUACCUCA	0.118 ± 0.01	0.0121 ± 0.0055
GGAGACGAUACGUAUACAACCUACUACCUCA	0.107 ± 0.013	0.00952 ± 0.0048
GGAGAGCAUACUAUACAACCUACUUCCUCA	0.0809 ± 0.025	0.00292 ± 0.0021
GGAGACCAUACUAUACAACCUACCUACCUCA	0.129 ± 0.017	0.00424 ± 0.0022
GGAGACCAACUAUACAACCUACUACCUCA	0.224 ± 0.021	0.00596 ± 0.0037
GGAGAGGAUACUAUACAACCUACUACCUUCA	0.178 ± 0.016	0.104 ± 0.039
GGAGUGGAUACUAUAGAACCUACUACCUCA	0.178 ± 0.0098	0.00377 ± 0.0019

Sequence	pre-steady-state target cleavage rate [1]	pre-steady-state target cleavage rate [2]
GGAGAGGAUACUAAUACAACCUACUACCUCA	0.147 ± 0.011	0.128 ± 0.048
GGAGACGAUACUACUACAACCUACUACCUCA	0.193 ± 0.015	0.0327 ± 0.012
GGAGACGAUACUAAACAACCUACUUCCUCA	0.0843 ± 0.021	0.00245 ± 0.0022
GGAGACCAUACUAUACAACCUUCUUCCUCA	0.00848 ± 0.0038	0.00613 ± 0.0044
GGAGAGGAUGACUAUACAACCUACUACCUCA	0.0775 ± 0.015	0.01 ± 0.006
GGAGACCUUACUAUACAACGUACUUCCUCA	0.0242 ± 0.0053	0.00315 ± 0.0021
GGAGUGGAUACUAUUCUACCUACUACCUCA	0.19 ± 0.011	0.00571 ± 0.0035
GGAGAGGAUACUAUUACAACCUACUACCUCA	0.167 ± 0.012	0.0933 ± 0.04
GGAGACCAUACUAUACAACCUACCACCUCA	0.0975 ± 0.015	0.00474 ± 0.0033
GGAGUGGAUACUAAACUACCUACUACCUCA	0.172 ± 0.011	0.00956 ± 0.0047
GGAGUGGAUACUAUACUACCUACUACCACA	0.143 ± 0.013	0.0024 ± 0.0017
GGAGACCUUACUAUACAACCUACUAGCUCA	0.145 ± 0.02	0.00255 ± 0.0017
GGAGACCAUACUAUACAACCAUACUACCUCA	0.0045 ± 0.0036	0.00431 ± 0.003
GGAGACCAUACUUUACUACCUACUACCUCA	0.129 ± 0.015	0.00371 ± 0.0032
GGAGACCUAACUAUCACAACCUACUACCUCA	0.085 ± 0.025	0.00495 ± 0.0033
GGAGACGAUCACUAUACAACCUACUACCUCA	0.131 ± 0.019	0.0768 ± 0.029
GGAGACCAUACUAUACAACCUACUUCCUGA	0.0889 ± 0.02	0.00388 ± 0.0027
GGAGAGGAUACUAUACAACCUACUAGCACA	0.00642 ± 0.0042	0.00322 ± 0.0016
GGAGUGGAUACUAUACAACGCUACUACCUCA	0.0044 ± 0.0029	0.00636 ± 0.003
GGAGUGGAUACUAUACAACCUAGCUACCUCA	0.0643 ± 0.006	0.003 ± 0.0015
GGAGACCUUACUAUACAACUUACUACCUCA	0.0242 ± 0.0054	0.00902 ± 0.0051
GGAGAGGAUACUAUUCAACCAACUACCUCA	0.00614 ± 0.0021	0.00354 ± 0.0021
GGAGACCUAUCUAUACAACCUACUAUCUCA	0.0794 ± 0.013	0.00591 ± 0.004
GGAGACGAAACUAUACAACCUACUACCUCA	0.172 ± 0.022	0.0619 ± 0.022
GGAGAGGAUACUAUACAACGUACUACCUGA	0.0116 ± 0.0027	0.00359 ± 0.0014
GGAGAGGAUACUAUACAACCUACUACGUCA	0.058 ± 0.0086	0.00636 ± 0.0029
GGAGUGGAUACUAUUCAACCUACUACCUGA	0.0817 ± 0.011	0.00324 ± 0.0019
